Bioassay records: PubChem, Broad Institute
PD-1 reverse act: activators reversing PD-1 mediated T-cell inhibition | primary human CD4 T cells, PD-L1 beads, CellTiter-Glo 96 h | 29,000 tested, under 10 active | AID 2316 | activation, % (no concentration beside the values); call rule not given here
YB-1 expression: YB-1 expression inhibition. U2OS, qRT-PCR YB-1 vs CDIP delta delta Cp, 16 h; hits give high values; zero = DMSO, each unit about twofold. delta delta Cp (YB-1 minus CDIP) (concentration not given with the values). actives 0.37% (n = 30,000);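 active = delta delta Cp rounded down to an integer at or above 3, about 3 SD of DMSO wells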;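 note: higher means less YB-1 transcript or more CDIP transcript relative to DMSO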
NOMO-1 viab: STK33 inhibitor candidate reducing NOMO-1 cell viability; NOMO-1 AML viability, CellTiter-Glo luminescence, 72 h; actives 7.5% (n = 37,000); inhibition, % (concentration not given with the values); in the data active = inhibition above about 80%
MITF inhib: MITF inhibition; AID 2240; TRPM1 promoter luciferase, luminescence, 24 h; inhibition, % (test concentration not listed); actives 0.28% (n = 37,000); in the data active = inhibition above about 85%;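 note: human melanocyte line stably carrying TRPM1 promoter luciferase reporter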
ROS inducer: raises reactive oxygen species in U2OS cancer cells | U2OS ROS induction, H2DCF-DA fluorescence | ROS induction (% of piperlongumine), % at 10 µM | actives 2% (n = 46,000) | AID 624156; in the data active = ROS induction above about 79%, passing the limit was not always enough
Large screens that a line does not name were inactive. This excerpt belongs to a sample that is enriched for hits.

CC(C)[C@]12O[C@H]1[C@@H]1O[C@]13[C@]1(O[C@H]1C[C@H]1C4=C(CC[C@@]13C)C(=O)OC4)[C@@H]2O	NOMO-1 viab 114 (no result: PD-1 reverse act)
CCCN1CCc2cccc3c2[C@H]1Cc1ccc(O)c(O)c1-3	NOMO-1 viab 113 (no result: PD-1 reverse act)
COc1ccc(CN2CCN(Cc3ccccc3C)CC2)cc1	none (no result: PD-1 reverse act, YB-1 expression, NOMO-1 viab, MITF inhib)
CC(C)n1[nH]c(=O)c2c1NC(=O)CSC2c1ccc(Br)cc1 (stereo unspecified)	none (no result: PD-1 reverse act, YB-1 expression, NOMO-1 viab, MITF inhib)
C[C@@H]1C(=O)O[C@H]2[C@H]1CC[C@@]1(C)C=CC(=O)[C@@]3(C)O[C@@]213	YB-1 expression 4, NOMO-1 viab 88
O=C(c1noc2c1COc1ccccc1-2)N1CCC2(CC1)OCCO2	none (no result: PD-1 reverse act, YB-1 expression, NOMO-1 viab, MITF inhib)
CCC(C)[C@H]1C(=O)O[C@H](C(C)C)C(=O)N(C)[C@@H](C(C)C)C(=O)O[C@H](C(C)C)C(=O)N(C)[C@@H](C(C)C)C(=O)O[C@H](C(C)C)C(=O)N1C (stereo partly specified)	none (no result: PD-1 reverse act, NOMO-1 viab, MITF inhib)
C=C(C)[C@H]1O[C@H]2CC[C@@]3(C)[C@@](O)(CC[C@H]4[C@@H]5OC(C)(C)[C@H]6C[C@@H]7C(=C)Cc8c(Cl)cc9[nH]c(c5c9c8[C@@]76O)[C@@]43C)[C@]23O[C@@H]3[C@H]1O	NOMO-1 viab 116 (no result: PD-1 reverse act)
CN(C)C(=O)Oc1cccc(N)c1	none (no result: PD-1 reverse act, YB-1 expression, NOMO-1 viab, MITF inhib)
Oc1cccc2cccnc12	NOMO-1 viab 111 (no result: PD-1 reverse act)
CN(C(=O)Oc1cccc2cccnc12)c1ccccc1	none (no result: PD-1 reverse act, YB-1 expression, NOMO-1 viab, MITF inhib)
O=c1[nH]c2ccccc2n1C1CCN(CCCC(c2ccc(F)cc2)c2ccc(F)cc2)CC1	NOMO-1 viab 116 (no result: PD-1 reverse act)
COc1cc2c(cc1O)CCNC2C (stereo unspecified)	none (no result: PD-1 reverse act)
C[C@H]1O[C@@H](O[C@H]2C[C@@H](O)[C@]3(CO)C4C(CC[C@]3(O)C2)[C@@]2(O)CC[C@H](C3=CC(=O)OC3)[C@@]2(C)C[C@H]4O)[C@@H](O)[C@@H](O)[C@H]1O (stereo partly specified)	NOMO-1 viab 121
C=C(C)[C@@H]1[C@H]2OC(=O)[C@@H]1[C@]1(O)C[C@H]3O[C@]34C(=O)O[C@H]2[C@]14C	none (no result: PD-1 reverse act)
COc1ccc2c(c[n+](C)c3c4cc5c(cc4ccc23)OCO5)c1OC	NOMO-1 viab 142
CC1OC(O[C@H]2C[C@@H](O)[C@]3(CO)[C@H]4[C@H](O)C[C@]5(C)[C@@H](C6=CC(=O)OC6)CC[C@]5(O)[C@@H]4CC[C@]3(O)C2)C(O)C(O)C1O (stereo partly specified)	NOMO-1 viab 98
CC(=O)NC1C(OC2OC(CC(O)C3OC(n4ccc(=O)[nH]c4=O)C(O)C3O)C(O)C(O)C2NC(=O)/C=C/CCCCCCCCCC(C)C)OC(CO)C(O)C1O (stereo unspecified)	NOMO-1 viab 108
Cc1cc(C(F)F)n2nc(C(=O)Nc3ccc4c(C(F)(F)F)cc(=O)oc4c3)nc2n1	none (no result: YB-1 expression)
CN1C[C@H](CNC(=O)OCc2ccccc2)C[C@@H]2c3cccc4c3c(cn4C)C[C@H]21	NOMO-1 viab 104 (no result: PD-1 reverse act)
C[C@@H]1O[C@@H](O[C@H]2C[C@@H](O)[C@]3(CO)C4C(CC[C@]3(O)C2)[C@@]2(O)CC[C@H](C3=CC(=O)OC3)[C@@]2(C)C[C@H]4O)[C@H](O)[C@H](O)[C@H]1O (stereo partly specified)	NOMO-1 viab 107 (no result: PD-1 reverse act)
C[C@@H]1CN([C@H](C)CO)C(=O)CCCn2cc(nn2)CO[C@@H]1CN(C)C(=O)Oc1ccc2ccccc2c1	none (no result: PD-1 reverse act, NOMO-1 viab, MITF inhib)
c1cncc(C2N=C(c3cnccn3)NN2)c1 (stereo unspecified)	none (no result: YB-1 expression)
COC(=O)[C@@]12C(=O)C(C)C(=O)[C@]1(C)C(C)=C[C@H]1[C@]3(C=O)CC[C@H](OC(C)=O)C(C)(C)[C@H]3CC[C@@]12C (stereo partly specified)	none (no result: PD-1 reverse act, NOMO-1 viab, MITF inhib)
CN1CCc2nc3sc(C(=O)C(C)(C)C)c(N)c3cc2C1	NOMO-1 viab 122
CC[C@H]1CN2CCc3cc(OC)c(OC)cc3[C@@H]2C[C@@H]1C[C@H]1NCCc2cc(O)c(OC)cc21	NOMO-1 viab 120, MITF inhib 88 (no result: PD-1 reverse act)
CCOC(=O)c1c(NC(=O)C2C(C)(C)C2(C)C)sc2c1CCC2	none
C[C@H]1O[C@@H](O[C@H]2CC[C@]3(CO)C4CC[C@]5(C)[C@@H](C6=CC(=O)OC6)CC[C@]5(O)C4CC[C@H]3C2)[C@H](O)[C@H](O)[C@@H]1O (stereo partly specified)	none (no result: PD-1 reverse act, NOMO-1 viab, MITF inhib)
